# PMC4552634, “A New Set of Chemical Starting Points with Plasmodium falciparum Transmission-Blocking Potential for Antimalarial Drug Discovery” (PLoS ONE, 2015)
# About 3,200 (25%) of roughly 13,000 compounds showed an effect of 50% or more. The list shows a part of the results.
# Test system: P. falciparum stage V gametocytes
# Parameters: BacTiter-Glo ATP luminescence viability of purified stage V gametocytes in 384-well plates, per cent inhibition versus DMSO
# Details: 48 h, 5 µM; inhibitor
row,Compound,% Inhibition [%]
1,O=C(Nc1ccc(C(=O)N(Cc2ccc3c(c2)OCO3)C2CCCC2)cc1)c1cccs1 [TCMDC-125341],18.48
2,COc1cc(C=CC(=O)N2CCC(CN3CCC(c4c[nH]c5ccccc45)CC3)CC2)ccc1O [TCMDC-139913],-95.05
3,O=C(Nc1ccc(C(F)(F)F)cc1)NC1CCN(c2ccnc3ccccc23)C1 (stereo not drawn) [TCMDC-133578],40.18
4,Cc1cccc2nc(-c3ccc(-c4cccc(NC(=O)Nc5ccsc5)c4)s3)[nH]c12 [TCMDC-133208],8.037
5,CN(CCC(O)c1ccc(Cl)c(Cl)c1)CC1CC1C(=O)c1ccccc1 (stereo not drawn) [TCMDC-136791],31.08
6,C/C=C1/CN2CC[C@H]1C[C@H]2[C@H](O)c1ccnc2ccc(O)cc12 [TCMDC-138167],19.07
7,CC(Cc1ccc(OCc2ccccc2)cc1)NCC(O)c1cccc(Cl)c1 (stereo not drawn) [TCMDC-131473],11.58
8,COc1ccc2cc(CNCCCCCCNCc3ccc4cc(OC)ccc4c3)ccc2c1 [TCMDC-137797],110.4
9,CCCCNc1nccc2ccc(-c3ccncc3)cc12 [TCMDC-136490],-10.89
10,O=C(/C=C/c1ccc2ccccc2c1)NCCCCCN1CCC(c2c[nH]c3ccccc23)CC1 [TCMDC-139206],99.19
11,Cc1ccc(NC(=O)c2ccc(CN3CCCN(Cc4cccc(O)c4)CC3)cc2)cc1C [TCMDC-136427],11.16
12,CO/C(=C\C=C\c1cc2cc(Cl)c(Cl)cc2[nH]1)C(=O)NC1CCN(CCNc2ccccc2)CC1 [TCMDC-139535],-22.32
13,CCc1cc([C@H]2O[C@@H](n3cnc4c(NCC(c5ccccc5)c5ccccc5)nc(NCCNc5ccccn5)nc43)[C@H](O)[C@@H]2O)on1 [TCMDC-138085],3.442
14,CC(C)Cn1cc(C2CCN(CCN3CCC(CNC(=O)c4ccc(-c5ccc(C(F)(F)F)cc5)cc4)CC3)CC2)c2ccccc21 [TCMDC-138852],92.78
15,CC(=O)c1ccccc1OCCSc1nnc(Cc2cccs2)n1C1CCCCC1 [TCMDC-123554],-19.51
16,COC(=O)c1cc(/C(C)=N/Nc2nc3ccccc3[nH]2)ccc1O [TCMDC-139075],-14.17
17,NCc1ccc(CNCc2cccc(-c3ccc(-c4nc5ccccc5[nH]4)cc3)c2)cc1 [TCMDC-132815],106.4
18,O=C(NCCCN1CCOCC1)c1ccc(-c2cccc(NC(=O)c3ccc(Cl)c(Cl)c3)c2)cc1 [TCMDC-133693],-20.47
19,O=C(Nc1ccccc1Cl)N(Cc1cc(Cl)cc(Cl)c1)CC(O)COc1ccc(Cl)c(F)c1 (stereo not drawn) [TCMDC-141477],10.95
20,CN1CCN(CCCN(Cc2cccc(-c3ccc(CNCCc4ccccc4)cc3)c2)C(=O)Nc2ccccc2)CC1 [TCMDC-140595],97.36
21,Nc1nc(N)c2c(ccc3c2ccn3Cc2ccc3c(c2)OCO3)n1 [TCMDC-137808],102.2
22,O=C(/C=C/c1ccc(Cl)c(Cl)c1)N1CCC(CN2CCC(Cc3c[nH]c4ccccc34)CC2)CC1 [TCMDC-140143],-20.89
23,CC(=O)c1ccc(-c2ccc(C(=O)NCCCCN3CCC(c4ccc5c(c4OCC(N)=O)CCCC5)CC3)cc2)s1 [TCMDC-134174],-29.18

row,Compound,% Inhibition [%]
1,CCN1CCN(CCCNc2ccnc3cc(Cl)ccc23)CC1 [TCMDC-137588],6.527
2,COc1ccc(O)cc1Cc1cnc2nc(N)nc(N)c2c1C [TCMDC-137498],-65.52
3,c1cnc2ccc(NCc3ccc(-c4ccc(CNC5CCCC5)cc4)cc3)cc2c1 [TCMDC-140727],45.47
4,Cc1cc(-c2cccc(CNC3CCN(C)CC3)c2)ccc1S(=O)(=O)NCCN1CCCC1 [TCMDC-132383],87.02
5,Cc1cccnc1Nc1nc(-c2ccccn2)cs1 [TCMDC-125846],115
6,Cc1cccc2nc(-c3ccc(-c4ccc(CN5CCN(c6cnccn6)CC5)cc4)s3)[nH]c12.O=C(O)C(F)(F)F [TCMDC-133900],28.24
7,Clc1ccc(-c2cc3c(NCc4ccncc4)nccc3s2)cc1 [TCMDC-135202],11.9
8,Clc1cc(Nc2ncnc3cc(C#C[C@H]4CCCN4)sc23)cc2[nH]c(Cc3ccccc3)nc12 [TCMDC-134519],58.91
9,O=C(c1ccc(Cl)cc1)N1CCOC(CCN2CCC(c3ccccc3)CC2)(c2ccc(Cl)c(Cl)c2)C1 (stereo not drawn) [TCMDC-135351],-32.03
10,O=C(Cn1c(CCc2cccc(F)c2F)cc(=O)c2ccccc21)N(Cc1ccc(-c2ccc(C(F)(F)F)cc2)cc1)C1CCN(CCN2CCOCC2)CC1 [TCMDC-136026],47.65
11,FC(F)(F)COc1ccc2ccccc2c1CCNCCCCNCCc1c(OCC(F)(F)F)ccc2ccccc12 [TCMDC-137317],103.9
12,CCN(CC)CCN(Cc1ccc(-c2ccc(C(F)(F)F)cc2)cc1)C(=O)Cn1c(CCc2cc(F)ccc2F)nc(=O)c2ccccc21 [TCMDC-140941],67.52
13,CCOC(=O)NCC(=O)Nc1cccc(-c2cccc(-c3nc4c(C)cccc4[nH]3)c2)c1 [TCMDC-137048],-2.875
14,COc1cc(Cc2cnc(N)nc2N)cc(OC)c1OCCNC(=O)[C@@H](N)CCC(=O)O [TCMDC-137685],-2.761
15,CCC(=O)Nc1ccc(Nc2nc(C)cc(N3CCCC3)n2)cc1 [TCMDC-124971],-15.13
16,COc1ccccc1CCCN1C(=O)C(c2ccccc2)(c2ccccc2)N=C1N [TCMDC-136504],-6.463
17,CS(=O)(=O)c1ccc(CCNCc2ccc(-c3ccc(CNC4Cc5ccccc5C4)cc3)nc2)cc1 [TCMDC-141615],5.211
18,CN1CCC(c2csc3ccc(NC(=O)Nc4ccc(-c5ccncc5)c5ccccc45)cc23)CC1 [TCMDC-139229],21.21
19,Cc1ccc(C(=O)Nc2ccc(Nc3ccnc4cc(-c5ccncc5)ccc34)cc2O)cc1 [TCMDC-138294],-17.41
20,CCC(CCON1C(N)=NC(N)=NC1(C)C)c1ccc(Cl)cc1 (stereo not drawn) [TCMDC-131710],30.1
21,CCc1cn2c3c(cc(C(=O)N[C@@H](Cc4cccc(Cl)c4)[C@H](O)CNC4CCCCC4)cc13)N(C)S(=O)(=O)CC2 [TCMDC-135649],39.17
22,CC(C)(C)c1ccc(CN2CCC(CNC(=O)c3cc(-c4cccc(C(F)(F)F)c4)cs3)C2)cc1 (stereo not drawn) [TCMDC-134442],107
23,COC(=O)c1ccc(NC(=O)Nc2ccc(Cn3ncc(N4CCCNCC4)c(Cl)c3=O)cc2)cc1 [TCMDC-133315],-30.5

row,Compound,% Inhibition [%]
1,O=c1cc(NCCCNC2CCc3ccc(Cl)cc32)[nH]c2ccccc12 (stereo not drawn) [TCMDC-139365],84.72
2,Cc1[nH]c(C)c(-c2ccc(Br)cc2)c(=O)c1Cl [TCMDC-135043],62.53
3,Oc1ccc(CCNc2nc(NCCCOc3ccccc3-c3ccc(C(F)(F)F)cc3)nc(N3CCNCC3)n2)cc1 [TCMDC-134139],56.06
4,COC1CCC(C(=O)Nc2ccc(-c3cccc(-c4nc5c(C)cccc5[nH]4)c3)cc2)CC1 (stereo not drawn) [TCMDC-136859],-20.23
5,CCCc1cc(Cc2cnc(N)nc2N)cc(CCC)c1OCCCCC(=O)OCC [TCMDC-137294],0.6782
6,CN(Cc1cccc(C#N)c1)C1CCN(c2cc(NC(=O)c3cccc(F)c3)ccn2)CC1 [TCMDC-134972],21.14
7,O=C(NCCCCCN1CCC(c2c[nH]c3ccccc23)CC1)c1ccc(-c2ccccc2)nc1 [TCMDC-139157],-73.03
8,COc1ccccc1C1CC(c2ccc(Br)cc2)=NN1C(=O)c1ccccc1 (stereo not drawn) [TCMDC-125622],32.36
9,c1ncc(CCNc2nc(Nc3ccc4c(c3)OCO4)nc(NC3CCCC3)n2)[nH]1 [TCMDC-139739],13.1
10,O=C(Nc1ccc(Cl)c(Cl)c1)N1CCc2ccc(OCCCN3CCCCC3)cc2CC1 [TCMDC-141755],13.17
11,CN1CCN(Cc2ccc(-c3ccc4c(Nc5cc(O)c(F)cc5Cl)ccnc4c3)o2)CC1 [TCMDC-138486],4.683
12,COc1ccc(CNC(=O)c2cnc3c(O)cccc3c2Nc2cccc(NC(=O)c3ccc(F)cc3)c2)cc1.O=C(O)C(F)(F)F [TCMDC-139605],78.77
13,Cc1ccnc(-n2c(C)cc(C=C3SC(=Nc4ccccc4)N(Cc4ccco4)C3=O)c2C)c1 [TCMDC-125659],-67.39
14,COc1cccc2c(C)cc(NCc3ccc(Cl)cc3)nc12 [TCMDC-125774],-17.6
15,CN1CCN(Cc2cccc(Nc3nccc(Nc4ccc(Oc5ccccc5)cc4)n3)c2)CC1 [TCMDC-138614],-13.87
16,O=C(NCCN1CCOCC1)c1ccc(CNC(=O)c2ccc(O)c(-c3ccc(Cl)c(Cl)c3)c2)cc1 [TCMDC-140852],5.208
17,Cc1cc(N[C@@H](Cc2ccccc2)C(=O)NCCOc2ccccc2)nc(NCCc2ccc(F)cc2)n1 [TCMDC-134789],64.78
18,CN1CCN(Cc2ccc(-c3ccc4c(Nc5ccc(Oc6ccccn6)cc5)ccnc4c3)o2)CC1 [TCMDC-138420],73.84
19,Cc1ccc2nc(-c3ccc(C=CC(=O)NC4CCN(Cc5ccccc5)CC4)cc3)[nH]c2c1 [TCMDC-140401],2.225
20,COCCN1CCC(N(Cc2ccc(-c3ccc(C(F)(F)F)cc3)cc2)C(=O)Cn2c(CCc3cccc(F)c3F)cc(=O)c3c2CCC3)CC1 [TCMDC-141266],34.4
21,O=C(NCCN1CCCc2ccccc21)C1CCN(c2nc(-c3ccc(Cl)cc3)no2)CC1 [TCMDC-125165],5.616
22,CNCC(C)(C)c1nc(-c2ccc(Cl)c(O)c2)c(-c2ccncc2)[nH]1 [TCMDC-140762],-81.65
23,CCCCOc1ccc(/C=C/c2ccc(-c3c(C)[nH]c(C)c(Cl)c3=O)s2)cc1 [TCMDC-136086],60.63
